Compound activity: PubChem BioAssay, Broad Institute
miR122 inh – miR-122 suppressors via Renilla sensor increase, primary screen, cell-based, Huh7 psiCHECK-miR122, Renilla luciferase, single point | 48 h | activation, % at 12.5 µM | actives 0.14% (n = 340,000);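 active = mean activation of 30% or more, with every replicate also reaching 30%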;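 note: 0% = median of neutral control wells and 100% = median of positive control wells; higher luciferase signal means stronger suppression of miR-122 activity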
Numbers without * were called inactive. The entries come from a sample that favours hits as a whole.

SMILES	miR122 inh
C[C@@H]1CN([C@H](C)CO)C(=O)c2cccc(NC(=O)c3ccc(-c4nccs4)cc3)c2O[C@@H]1CN(C)Cc1ccc(C(=O)Nc2ccccc2N)cc1	-203
C[C@H]1CN([C@@H](C)CO)S(=O)(=O)c2ccc(Br)cc2O[C@@H]1CN(C)C(=O)CC1CC1	-11
C/C=C/c1cnc2c(c1)C(=O)N([C@@H](C)CO)C[C@@H](C)[C@@H](CN(C)C(=O)Cc1cccnc1)O2	-5
CC(=O)N(C)C[C@@H]1Oc2cc(C#C[C@@H](C)O)ccc2S(=O)(=O)N([C@@H](C)CO)C[C@H]1C	7
NC(=O)Cn1cc(/C=N\NS(=O)(=O)c2ccc(F)cc2)c2ccccc21	-135
O=C(Nc1ccc(S(=O)(=O)NCCc2ccccc2)cc1)c1ccco1	-365
C[C@@H]1CN([C@H](C)CO)C(=O)Cc2cc(NC(=O)Nc3ccc(C(F)(F)F)cc3)ccc2O[C@@H]1CN(C)C(=O)Nc1cccc2ccccc12	-112
COc1cccc(NC(=O)N(C)C[C@@H]2Oc3ncc(C#Cc4ccncc4)cc3C(=O)N([C@@H](C)CO)C[C@H]2C)c1	33*
C[C@@H]1CN([C@@H](C)CO)C(=O)c2cc(-c3cccc(C#N)c3)cnc2O[C@@H]1CN(C)Cc1ccccc1	3
C[C@@H]1CN([C@@H](C)CO)C(=O)c2cc(C#CC(C)(C)O)cnc2O[C@@H]1CN(C)C(=O)C1CC1	-9
C[C@@H]1CN([C@@H](C)CO)C(=O)c2cc(-c3ccncc3)cnc2O[C@@H]1CN(C)C(=O)c1ccccc1F	1
CC(=O)Oc1ccc2c(c1)C(=O)c1ccccc1CO2	35*
O=C(Nc1ccc2c(c1)OCCO2)C1CCN(S(=O)(=O)c2ccccc2)CC1	-177
COCCNC(=O)C[C@H]1CC[C@@H]2[C@H](COc3ccc(NC(=O)c4cnccn4)cc3C(=O)N2C)O1	45*
O=c1c2c3c(sc2nc2n1CCC2)CCCC3	32*
C[C@@H]1CN([C@H](C)CO)S(=O)(=O)c2ccc(-c3ccccc3)cc2O[C@H]1CN(C)C(=O)C1CCCCC1	-95
O=C(COc1ccc(/C=N/NS(=O)(=O)c2ccccc2)cc1)Nc1ccc(F)cc1	36*
CNC[C@@H]1Oc2cc(C#Cc3cccc(F)c3)ccc2S(=O)(=O)N([C@@H](C)CO)C[C@H]1C	2
COc1cccc(NC(=O)N(C)C[C@@H]2Oc3ncc(C#Cc4ccccc4)cc3C(=O)N([C@@H](C)CO)C[C@@H]2C)c1	-2
C[C@@H]1CN([C@@H](C)CO)C(=O)c2cc(-c3ccc(F)cc3)cnc2O[C@@H]1CN(C)C(=O)c1cccnc1	3
Cc1noc(C)c1NC(=O)N(C)C[C@H]1Oc2ncc(C#CC3CCCCC3)cc2C(=O)N([C@@H](C)CO)C[C@@H]1C	-6
CC(C)C#Cc1ccc2c(c1)O[C@H](CN(C)C(=O)CN(C)C)[C@H](C)CN([C@H](C)CO)S2(=O)=O	10
C[C@H](CO)N1C[C@H](C)[C@@H](CN(C)Cc2ccncc2)Oc2ncc(-c3cncnc3)cc2C1=O	-16
C[C@@H]1CN([C@@H](C)CO)C(=O)c2cc(-c3ccccc3)cnc2O[C@H]1CN(C)C(=O)Nc1ccc2c(c1)OCO2	-8
Cc1ccccc1NC(=O)Nc1ccc2c(c1)C(=O)N(C)[C@H]1CC[C@H](CC(=O)NCC3CC3)O[C@H]1CO2	-228
SMILES	miR122 inh
C[C@@H]1CN([C@H](C)CO)S(=O)(=O)c2ccc(C#CC3(O)CCCC3)cc2O[C@@H]1CN(C)C(=O)Nc1ccc(F)cc1	-63
CCCNC(=O)N(C)C[C@@H]1Oc2ncc(C#CC(C)C)cc2C(=O)N([C@@H](C)CO)C[C@H]1C	4
C[C@@H]1CN([C@@H](C)CO)C(=O)c2cc(/C=C/c3ccccc3)cnc2O[C@@H]1CN(C)C(=O)C1CCC1	-2
COc1ccc(-c2cnc3c(c2)C(=O)N([C@H](C)CO)C[C@@H](C)[C@@H](CN(C)C(=O)C2CCOCC2)O3)cc1	-3
CCCN(C)C[C@H]1Oc2ncc(C#CC3CCCCC3)cc2C(=O)N([C@H](C)CO)C[C@H]1C	3
CCNc1nc(N)nc(Oc2ccc(OCCOc3ccccc3)nn2)n1	-151
CCCC(NS(=O)(=O)c1ccc(Br)cc1)C(=O)O (stereo not drawn)	36*
C[C@H]1CN([C@@H](C)CO)S(=O)(=O)c2ccc(-c3ccncc3)cc2O[C@@H]1CN(C)Cc1ccccn1	-7
C[C@@H]1CN([C@H](C)CO)C(=O)c2cc(C#Cc3ccc(F)cc3)cnc2O[C@H]1CN(C)Cc1ccccn1	-2
Cc1ccc(-c2cnc3c(c2)C(=O)N([C@@H](C)CO)C[C@H](C)[C@H](CN(C)C(=O)Cc2cccnc2)O3)cc1	10
C[C@H](O)C#Cc1ccc2c(c1)O[C@@H](CN(C)Cc1cncnc1)[C@@H](C)CN([C@H](C)CO)S2(=O)=O	4
C[C@@H]1CN([C@H](C)CO)S(=O)(=O)c2ccc(-c3ccccc3)cc2O[C@@H]1CN(C)Cc1cccnc1	-14
C[C@@H]1CN([C@H](C)CO)S(=O)(=O)c2ccc(C#Cc3ccccc3)cc2O[C@H]1CN(C)S(=O)(=O)c1ccccc1F	-3
Cc1ccc(S(=O)(=O)NCCC(C)C)cc1[N+](=O)[O-]	-232
C[C@H](O)C#Cc1cnc2c(c1)C(=O)N([C@H](C)CO)C[C@@H](C)[C@H](CN(C)Cc1cncnc1)O2	-1
COC(=O)C1=C(C)N=C2SC(C#N)=C(N)N2C1c1cc(OC)c(OC)c(OC)c1 (stereo not drawn)	38*
Cc1ccc(S(=O)(=O)N/N=C/c2ccc(OCC(=O)Nc3ccccc3Cl)cc2)cc1	-219
C[C@@H]1CN([C@H](C)CO)S(=O)(=O)c2ccc(C#C[C@@H](C)O)cc2O[C@H]1CN(C)Cc1cccnc1	2
COc1cccc(-c2cnc3c(c2)C(=O)N([C@@H](C)CO)C[C@H](C)[C@H](CN(C)CC2CCOCC2)O3)c1	8
C[C@@H]1CN([C@H](C)CO)S(=O)(=O)c2ccc(-c3ccccc3)cc2O[C@@H]1CN(C)Cc1cncnc1	-9
COCC(=O)Nc1ccc2c(c1)C(=O)N(C)C[C@@H](OC)[C@@H](C)CN(C(=O)COC)[C@H](C)CO2	-1
Cc1ccccc1OCC(=O)NNC(=O)Nc1ccc(Cl)cc1	-144
C[C@@H]1CN([C@H](C)CO)C(=O)c2cc(C#Cc3ccccn3)cnc2O[C@H]1CN(C)Cc1cccnc1	4
CCCNC(=O)C[C@@H]1CC[C@@H]2[C@H](COc3ccc(NC(=O)Nc4c(C)noc4C)cc3C(=O)N2C)O1	-258
CCCN(C)C[C@H]1Oc2cc(C#Cc3ccccc3F)ccc2S(=O)(=O)N([C@@H](C)CO)C[C@H]1C	-2
SMILES	miR122 inh
CCCCCCCN(C(=O)CCl)c1cccc(C)c1	66*
CCCC#Cc1cnc2c(c1)C(=O)N([C@@H](C)CO)C[C@@H](C)[C@@H](CN(C)C(=O)C1CC1)O2	-5
Cc1noc(C)c1S(=O)(=O)N(C)C[C@@H]1Oc2c(NC(=O)C3CCCCC3)cccc2C(=O)N([C@H](C)CO)C[C@@H]1C	-197
Nc1ccc(Oc2ccc(Br)cc2)cc1	35*
C[C@@H]1CN([C@@H](C)CO)C(=O)c2cc(C#CC3CCCCC3)cnc2O[C@H]1CN(C)S(=O)(=O)c1cccc(F)c1	45*
C[C@@H]1CN([C@@H](C)CO)S(=O)(=O)c2ccc(-c3ccc(F)cc3)cc2O[C@@H]1CN(C)C(=O)C1CCOCC1	11
